Rows were chosen to be rich in hits. Some 3.7% of all compounds tested hit in one or more screens of this group.
TIM10 inh = growth inhibitors of isogenic TIM10 control yeast, primary screen, counter-screen for tim10-1 yeast inhibitor project, luminescence, uHTS; 330,000 tested, 1.4% active; S. cerevisiae TIM10 strain growth, BacTiter-Glo luminescence, 24 h; inhibition, % at 10 µM;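 active means inhibition of 40% or more at the single tested concentration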;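 further: wild-type TIM10 isogenic control strain grown at permissive 25 °C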
tim23-1 inh = growth inhibitors of tim23-1 mutant yeast, primary screen, luminescence, uHTS; S. cerevisiae tim23-1 growth, BacTiter-Glo luminescence, 24 h; 330,000 tested, 1.3% active; inhibition, % at 20 µM;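 active means growth inhibition of the mutant yeast at or above 50%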;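 further: temperature-sensitive mutant grown at 25 °C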
tim10-1 inh = growth inhibitors of tim10-1 mutant yeast, primary screen, luminescence, uHTS; 330,000 tested, 2.2% active; AID 463190, 2010; inhibition, % at 20 µM; S. cerevisiae tim10-1 ts strain growth, BacTiter-Glo, 24 h;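 active means inhibition of at least 40%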;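 further: mutant grown at 25 °C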
PfHsp90 set2 = growth inhibition of PfHsp90-expressing yeast, primary screen, antimalarial PfHsp90 inhibitor project, S. cerevisiae, BacTiter-Glo luminescence, single point, set 2; AID 504621, 2011; inhibition, % at 9.4 µM; BacTiter-Glo ATP, 48 h; yeast lacking PDR1 and PDR3 efflux regulators; 310,000 tested, 0.32% active;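 active means every replicate shows inhibition above about 80%, whatever the replicate mean, limit read from the data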
Rce1 inh = yeast Rce1p protease inhibitors, primary screen, biochemical, fluorescence, cell-free homogeneous | calls only | 290,000 tested, 0.27% active | CAAX prenyl protease 2 (Saccharomyces cerevisiae (strain ATCC 204508 / S288c)), Q03530 | yeast membranes, quenched prenylated peptide cleavage fluorescence;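 active means fall in fluorescence gain of 50% or more versus controls, with final raw signal at or below 3038400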
Target sequence (Q03530 whole entry, looked up): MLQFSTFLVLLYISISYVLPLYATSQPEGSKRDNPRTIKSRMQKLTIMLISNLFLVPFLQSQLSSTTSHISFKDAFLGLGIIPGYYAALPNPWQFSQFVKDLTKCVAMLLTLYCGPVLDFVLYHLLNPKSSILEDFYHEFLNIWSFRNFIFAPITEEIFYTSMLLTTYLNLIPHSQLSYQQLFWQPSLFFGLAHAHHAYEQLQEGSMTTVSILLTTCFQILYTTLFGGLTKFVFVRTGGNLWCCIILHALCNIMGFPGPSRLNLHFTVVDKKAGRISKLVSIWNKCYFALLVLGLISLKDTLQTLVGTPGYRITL
tim10-1 confirm = growth inhibitors of tim10-1 mutant yeast, confirmation, single concentration, luminescence, S. cerevisiae; inhibition, % at 20 µM; AID 463213, 2010; S. cerevisiae tim10-1 ts strain growth, BacTiter-Glo, 24 h; shares compounds with tim10-1 inh; 7,400 tested, 56% active;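 active means inhibition of yeast growth at or above a set limit in either of two repeat tests at 20 µM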;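 further: tim10-1 mutant grown at permissive 25 °C to find synthetic lethal compounds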
TIM10 conf = growth inhibitors of wild-type TIM10 yeast, confirmation, counter-screen for tim10-1 synthetic lethality project, single concentration, luminescence, S. cerevisiae; shares compounds with TIM10 inh; S. cerevisiae tim10 strain growth, BacTiter-Glo luminescence, 24 h; inhibition, % at 10 µM; 4,600 tested, 63% active; AID 463215, 2010;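 active means inhibition of yeast growth at or above a set limit in either of two replicates at 10 µM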; further: this counterscreen used the strain with wild-type TIM10
tim23-1 conf = tim23-1 mutant yeast growth inhibitors, confirmation, luminescence, single concentration; shares compounds with tim23-1 inh; S. cerevisiae tim23-1 growth, BacTiter-Glo luminescence, 24 h; inhibition, % at 20 µM; 4,400 tested, 83% active;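 active means inhibition above about 39% in either of two replicate wells at 20 µM, limit read from the data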;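 further: temperature-sensitive tim23-1 mutant grown at 25 °C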
Hits are given with their value; n = inactive; x = no result shown.

SMILES | TIM10 inh | tim23-1 inh | tim10-1 inh | PfHsp90 set2 | Rce1 inh | TIM10 conf | others
CCN(CC)CCNC(=O)c1cc2c(s1)-c1ccccc1SC2 | n | n | n | n | n | x
COc1ccc(NC2CS(=O)(=O)CC2NCc2ccccc2)cc1 (stereo not given) | n | n | n | n | n | x
CC(C)(O)[C@H](O)Cc1cc2ccc(=O)oc2cc1O[C@@H]1O[C@H](CO)[C@@H](O)[C@H](O)[C@H]1O | n | n | n | n | x | x
COc1ccc(/C(N)=N/OC(=O)CC2CCCCC2)cc1 | 66 | 57 | 59 | n | x | 38 | tim10-1 confirm=64;tim23-1 conf=54
N/C(=N\OC(=O)c1ccc2c(c1)OCO2)c1cccc(Br)c1 | 92.5 | 78.2 | 67.9 | x | n | 95.8 | tim10-1 confirm=48.2;tim23-1 conf=87.8
Cc1ccc(-c2ccnc(-c3ccc(O)cc3)n2)cc1 | n | n | n | n | n | x
CCc1c(C)c2c(C)nn(-c3ccccc3)c2oc1=O | 41.6 | n | 54.8 | n | n | n | tim10-1 confirm=53.9
O=[N+]([O-])c1cccc(-n2cc3ccc([N+](=O)[O-])cc3n2)c1 | n | n | n | n | x | x
CCOC(=O)c1sc2nc(NC(=O)C(C)(C)C)sc2c1C | 41 | 63 | 55 | n | n | 44 | tim10-1 confirm=31;tim23-1 conf=57
C/C(=N\Nc1nc(C)cc(-c2ccccc2)n1)c1ccc(C)o1 | 44.8 | 52.4 | 49.1 | n | n | n | tim10-1 confirm=32.5;tim23-1 conf=48.7
CCC(C)c1ccc(NC(=S)NCc2cccs2)cc1 (stereo not given) | 53.5 | 53.0 | 55.7 | x | n | 44.5 | tim10-1 confirm=54.8;tim23-1 conf=54.8
CN(C)c1ccc(N=Nc2nc3ccccc3n2C)cc1 | 82 | 87 | 65 | n | n | 73 | tim10-1 confirm=74;tim23-1 conf=82
C=C(CC)C(=O)c1ccc(OCC(=O)O)c(Cl)c1Cl | 54.2 | 67.8 | 64.8 | n | n | 56.9 | tim10-1 confirm=54.8;tim23-1 conf=88.8
CC(=O)c1cccc(NC(=O)C2C3C=CC(C3=C(c3ccccc3)c3ccccc3)C2C(=O)O)c1 (stereo not given) | n | n | n | n | n | x
N/C(=N\OC(=O)CCC1CCCC1)c1ccc(Br)cc1 | 83 | 66 | 68 | n | n | 72 | tim10-1 confirm=50;tim23-1 conf=61
N/C(=N\OC(=O)CCC1CCCC1)c1cccc([N+](=O)[O-])c1 | n | 50 | 48 | n | n | x | tim10-1 confirm=38;tim23-1 conf=n
CCCNC(=O)/C(C#N)=C1\N=C(NC(=O)c2ccco2)c2ccccc21 | n | n | n | n | n | x
COc1cccc(OC)c1C(=O)Nc1ccnn1C | n | n | n | n | n | x
CCOc1cc(S(=O)(=O)Nc2ccccc2CC)ccc1Cl | n | n | n | n | n | x
Cc1ccc(C(=O)C2CCN(CC(=O)Nc3nc(C)cs3)CC2)cc1 | n | n | n | n | n | x
Cc1ccc(N=CC2=C(O)CC(C)(C)CC2=O)nc1 | n | n | n | n | n | x
Cc1cc2c3c(c1)C(C)CC(C)(C)N3C(=O)C2=C(C#N)C#N (stereo not given) | 58.7 | n | 57.4 | n | n | 49.4 | tim10-1 confirm=46.1
CC1=NOC(=O)/C1=C\c1ccc(-c2cc(Cl)ccc2Cl)o1 | n | 79 | 51 | n | n | x | tim10-1 confirm=n;tim23-1 conf=68
COc1ccc(/C=C\C(=O)c2c(O)ccc3c(C)cc(=O)oc23)cc1 | n | 53 | 52 | n | n | x | tim10-1 confirm=36;tim23-1 conf=51
CC[C@@H]1C/C=C\Cc2ccccc2[C@H](C(=O)C[C@@H](O)CC(C)=O)OC1=O | n | 52 | 54 | n | x | x | tim10-1 confirm=53;tim23-1 conf=49
SMILES | TIM10 inh | tim23-1 inh | tim10-1 inh | PfHsp90 set2 | Rce1 inh | TIM10 conf | others
Cc1ccccc1C(=O)N1CCC(n2nccc2NC(=O)C2CC2)CC1 | n | n | n | n | x | x
CCOc1ccc(C(=O)N2CCCN(C(=O)c3ccc(OCC)cc3)CC2)cc1 | n | n | n | n | n | x
CCCn1nc(NC(=O)c2cccs2)c2cc3ccccc3nc21 | n | 52.1 | 49.1 | x | n | x | tim10-1 confirm=37.0;tim23-1 conf=51.2
O=[N+]([O-])c1ccccc1Nc1c2ccccc2nc2ccccc12 | n | n | n | n | n | x
NNC(=O)c1cc2c(s1)-c1cc(Cl)ccc1SC2 | n | 54.8 | 56.9 | n | n | x | tim10-1 confirm=43.8;tim23-1 conf=49.2
O=C1NC(c2ccccc2)=N/C1=C/c1ccco1 | n | n | n | n | n | x
CC(=O)NC(=S)Nc1ccc([N+](=O)[O-])cc1C | n | n | n | n | x | x
Cc1ccc(NC(=O)C/C(N)=N/OC(=O)c2ccccc2)cc1 | 69 | 51 | 55 | n | n | 80 | tim10-1 confirm=76;tim23-1 conf=75
Clc1ccc(N=c2ssnc2Cl)nc1 | 85.2 | 62.1 | 56.7 | 120.3 | n | 47.5 | tim10-1 confirm=76.8;tim23-1 conf=89.9
CCOC(=O)C1CCN(C(=O)c2cc3cc4ccc(OC)cc4nc3o2)CC1 | 41.5 | 67.7 | n | n | n | 36.9 | tim23-1 conf=67.4
O=[N+]([O-])c1ccc(Nc2c3ccccc3nc3ccccc23)cc1 | 49 | 73 | 63 | n | n | 50 | tim10-1 confirm=54;tim23-1 conf=68
O=C(c1ccc([N+](=O)[O-])cc1[N+](=O)[O-])n1cnc2ccccc21 | 58.5 | 72.6 | 69.3 | n | n | 52.0 | tim10-1 confirm=75.8;tim23-1 conf=83.8
O=C(Oc1c(Cl)cc(Cl)c2cccnc12)c1cccc([N+](=O)[O-])c1 | 50 | 63 | 51 | 107 | n | n | tim10-1 confirm=n;tim23-1 conf=73
CCn1ncc(NC(=S)NCCc2ccccc2)c1C(N)=O | n | n | n | n | n | x
CC(C)C1Oc2ccccc2N(CC(=O)NC2CCCCC2)C1=O (stereo not given) | n | n | n | n | n | x
CN(C)CCN(C)Cc1c2ccccc2c(CN(C)CCN(C)C)c2ccccc12 | n | 58 | 47 | n | n | x | tim10-1 confirm=36;tim23-1 conf=56
COc1ccccc1C(=O)Nc1ccc(C(=O)Nc2ccccc2C(=O)O)cc1 | n | n | n | n | n | x
COc1cc(/C=N\NC(=O)c2ccc(C)nc2)ccc1OC(=O)c1cccc(F)c1 | n | n | n | n | n | x
O=C(/C=C/c1ccccc1)CC(O)(c1ccccc1)C(F)(F)C(F)F (stereo not given) | n | 56 | 44 | n | n | x | tim10-1 confirm=41;tim23-1 conf=n
O=C(/C=C/c1ccccc1)NC(=S)Nc1ccc2c3c(cccc13)CC2 | n | n | n | n | n | x
CC(=O)NNC(=O)CCn1nnc(-c2ccc(Cl)cc2)n1 | n | n | n | n | n | x
C/C(CC(=O)Nc1ccc(Cl)c(C(F)(F)F)c1)=N\NC(=O)c1ccccc1O | n | 57 | 47 | n | n | x | tim10-1 confirm=39;tim23-1 conf=41
O=C(c1cnc2ccccc2n1)N1CCN(c2ccc(C(F)(F)F)cn2)CC1 | n | n | n | n | n | x
